# Test results published in the supplement of paper PMC11732987, “Enantioselective OTUD7B fragment discovery through chemoproteomics screening and high-throughput optimisation” (Communications Chemistry, 2025).
# A number with no mark means an inactive call.
# What was measured:
# Assay in all cases: log2 ratio of Biotin-Ahx-Ub-VS probe labelling (fragment/DMSO); higher = less target engagement (more negative = stronger competition), active = hit call of the paper (q ≤ 0.05, log2 ratio ≤ -1)
# Conditions in all cases: compound concentration: 200 uM; treatment time: 3 h
# ALG13 = target: T1, ALG13 (UniProt Q9NP73)
# T1 sequence (whole entry): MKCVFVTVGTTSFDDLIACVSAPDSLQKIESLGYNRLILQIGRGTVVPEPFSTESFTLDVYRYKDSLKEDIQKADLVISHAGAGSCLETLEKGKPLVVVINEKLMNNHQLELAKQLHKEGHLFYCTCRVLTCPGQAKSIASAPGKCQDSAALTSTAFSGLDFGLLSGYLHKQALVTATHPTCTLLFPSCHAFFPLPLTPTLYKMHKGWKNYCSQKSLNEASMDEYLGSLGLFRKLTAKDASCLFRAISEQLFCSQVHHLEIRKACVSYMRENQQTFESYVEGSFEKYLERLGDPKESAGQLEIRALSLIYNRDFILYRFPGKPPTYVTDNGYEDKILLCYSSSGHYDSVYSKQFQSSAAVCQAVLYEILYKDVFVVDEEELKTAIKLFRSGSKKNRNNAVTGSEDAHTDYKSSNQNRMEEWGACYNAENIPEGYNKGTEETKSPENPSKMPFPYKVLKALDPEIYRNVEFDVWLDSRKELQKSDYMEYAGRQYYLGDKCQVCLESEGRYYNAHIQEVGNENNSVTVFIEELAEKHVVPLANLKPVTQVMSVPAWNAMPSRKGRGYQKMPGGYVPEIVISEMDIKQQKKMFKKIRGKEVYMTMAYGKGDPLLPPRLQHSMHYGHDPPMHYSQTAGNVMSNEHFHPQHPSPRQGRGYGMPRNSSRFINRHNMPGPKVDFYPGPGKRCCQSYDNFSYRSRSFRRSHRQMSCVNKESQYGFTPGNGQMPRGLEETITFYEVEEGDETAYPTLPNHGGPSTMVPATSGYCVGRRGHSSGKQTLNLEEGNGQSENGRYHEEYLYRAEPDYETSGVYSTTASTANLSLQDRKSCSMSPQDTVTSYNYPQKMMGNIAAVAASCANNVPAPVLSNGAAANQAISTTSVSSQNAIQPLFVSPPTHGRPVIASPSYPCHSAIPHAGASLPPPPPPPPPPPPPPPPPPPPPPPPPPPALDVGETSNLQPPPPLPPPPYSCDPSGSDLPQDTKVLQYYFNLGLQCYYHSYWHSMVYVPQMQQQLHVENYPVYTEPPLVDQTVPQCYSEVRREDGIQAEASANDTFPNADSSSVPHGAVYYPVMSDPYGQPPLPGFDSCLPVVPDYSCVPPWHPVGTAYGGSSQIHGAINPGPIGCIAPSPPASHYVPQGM
# Summary of the method: (§1)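 Triplicate samples of HEK293T lysate, 495 µg each, received fragment at 200 µM or vehicle for 3 h, followed by Biotin-Ahx-Ub-VS (0.5 µM final) for 1 h. After NeutrAvidin enrichment of labelled DUBs and LysC/trypsin digestion, peptides were run by diaPASEF LC-MS/MS. The values are average log2 fragment/vehicle ratios from global-median-normalised Spectronaut label-free quantities, tested by unpaired t-test on proteins having ≥2 unique peptides.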
# ATXN3 = ATXN3 (UniProt P54252)
# Summary of the method: as §1
# BAP1 = target: T2, BAP1 (UniProt Q92560)
# T2 sequence (whole entry): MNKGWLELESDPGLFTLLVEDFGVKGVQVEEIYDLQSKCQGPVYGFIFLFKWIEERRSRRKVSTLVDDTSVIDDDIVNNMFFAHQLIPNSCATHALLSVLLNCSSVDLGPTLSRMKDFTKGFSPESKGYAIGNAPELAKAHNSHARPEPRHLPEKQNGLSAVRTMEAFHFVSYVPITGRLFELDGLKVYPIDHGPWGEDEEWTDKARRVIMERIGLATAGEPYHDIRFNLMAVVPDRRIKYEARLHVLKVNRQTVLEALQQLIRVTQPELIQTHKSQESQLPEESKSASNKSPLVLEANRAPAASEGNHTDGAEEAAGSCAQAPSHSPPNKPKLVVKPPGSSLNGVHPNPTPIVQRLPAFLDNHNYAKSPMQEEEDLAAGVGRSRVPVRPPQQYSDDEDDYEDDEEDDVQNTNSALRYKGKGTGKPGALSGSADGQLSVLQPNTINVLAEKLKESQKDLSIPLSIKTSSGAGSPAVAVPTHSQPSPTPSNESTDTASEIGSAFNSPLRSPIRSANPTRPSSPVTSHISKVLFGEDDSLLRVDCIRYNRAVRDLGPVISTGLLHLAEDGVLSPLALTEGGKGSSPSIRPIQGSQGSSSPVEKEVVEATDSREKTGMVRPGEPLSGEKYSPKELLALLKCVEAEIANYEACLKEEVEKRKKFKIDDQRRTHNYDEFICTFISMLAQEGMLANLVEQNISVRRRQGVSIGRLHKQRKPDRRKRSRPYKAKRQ
# Summary of the method: as §1
# EIF3F = EIF3F (UniProt O00303)
# Summary of the method: as §1
# EIF3H = EIF3H (UniProt O15372)
# Summary of the method: as §1
# FAM105A = target: T3, FAM105A (UniProt Q9NUU6)
# T3 sequence (whole entry): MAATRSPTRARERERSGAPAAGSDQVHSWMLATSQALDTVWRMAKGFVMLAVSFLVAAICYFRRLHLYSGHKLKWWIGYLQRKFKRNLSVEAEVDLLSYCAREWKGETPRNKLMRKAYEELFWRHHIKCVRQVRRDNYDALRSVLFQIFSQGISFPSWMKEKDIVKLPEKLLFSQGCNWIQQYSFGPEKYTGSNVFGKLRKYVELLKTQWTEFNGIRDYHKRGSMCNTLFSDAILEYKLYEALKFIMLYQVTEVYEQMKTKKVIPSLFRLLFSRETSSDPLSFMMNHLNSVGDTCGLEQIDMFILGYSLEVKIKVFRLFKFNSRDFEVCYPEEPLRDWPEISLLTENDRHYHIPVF
# Summary of the method: as §1
# OTUB1 = OTUB1 (UniProt Q96FW1)
# Summary of the method: as §1
# OTUD4 = target: T4, OTUD4 (UniProt Q01804)
# T4 sequence (whole entry): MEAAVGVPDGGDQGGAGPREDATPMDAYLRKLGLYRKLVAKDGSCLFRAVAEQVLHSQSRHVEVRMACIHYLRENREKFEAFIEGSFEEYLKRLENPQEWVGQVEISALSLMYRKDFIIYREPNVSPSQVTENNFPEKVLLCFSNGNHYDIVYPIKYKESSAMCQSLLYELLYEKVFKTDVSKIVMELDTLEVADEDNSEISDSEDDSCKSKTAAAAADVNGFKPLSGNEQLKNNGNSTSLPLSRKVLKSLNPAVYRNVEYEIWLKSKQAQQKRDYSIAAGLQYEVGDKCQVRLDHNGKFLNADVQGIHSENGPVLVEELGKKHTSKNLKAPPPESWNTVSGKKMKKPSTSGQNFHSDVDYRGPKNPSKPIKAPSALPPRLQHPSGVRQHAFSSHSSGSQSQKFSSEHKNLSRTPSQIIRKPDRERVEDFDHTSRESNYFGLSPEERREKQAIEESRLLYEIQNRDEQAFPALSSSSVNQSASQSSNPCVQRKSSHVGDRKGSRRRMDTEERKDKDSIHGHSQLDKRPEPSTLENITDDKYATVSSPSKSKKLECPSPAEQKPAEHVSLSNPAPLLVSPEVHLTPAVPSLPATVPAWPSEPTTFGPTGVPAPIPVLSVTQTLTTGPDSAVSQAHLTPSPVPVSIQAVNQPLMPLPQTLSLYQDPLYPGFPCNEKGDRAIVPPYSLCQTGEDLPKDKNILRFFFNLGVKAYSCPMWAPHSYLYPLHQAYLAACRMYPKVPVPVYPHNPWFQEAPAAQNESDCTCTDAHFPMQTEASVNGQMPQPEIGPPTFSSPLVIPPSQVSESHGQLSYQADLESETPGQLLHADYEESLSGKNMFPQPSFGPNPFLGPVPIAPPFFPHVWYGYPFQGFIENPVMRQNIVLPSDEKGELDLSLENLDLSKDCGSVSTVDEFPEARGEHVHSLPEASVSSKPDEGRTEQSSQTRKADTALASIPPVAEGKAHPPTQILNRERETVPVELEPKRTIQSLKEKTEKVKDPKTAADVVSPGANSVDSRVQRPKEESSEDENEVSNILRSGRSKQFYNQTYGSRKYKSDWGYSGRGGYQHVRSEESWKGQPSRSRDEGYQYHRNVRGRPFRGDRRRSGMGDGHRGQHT
# Summary of the method: as §1
# OTUD5 = target: T5, OTUD5 (UniProt Q96G74)
# T5 sequence (whole entry): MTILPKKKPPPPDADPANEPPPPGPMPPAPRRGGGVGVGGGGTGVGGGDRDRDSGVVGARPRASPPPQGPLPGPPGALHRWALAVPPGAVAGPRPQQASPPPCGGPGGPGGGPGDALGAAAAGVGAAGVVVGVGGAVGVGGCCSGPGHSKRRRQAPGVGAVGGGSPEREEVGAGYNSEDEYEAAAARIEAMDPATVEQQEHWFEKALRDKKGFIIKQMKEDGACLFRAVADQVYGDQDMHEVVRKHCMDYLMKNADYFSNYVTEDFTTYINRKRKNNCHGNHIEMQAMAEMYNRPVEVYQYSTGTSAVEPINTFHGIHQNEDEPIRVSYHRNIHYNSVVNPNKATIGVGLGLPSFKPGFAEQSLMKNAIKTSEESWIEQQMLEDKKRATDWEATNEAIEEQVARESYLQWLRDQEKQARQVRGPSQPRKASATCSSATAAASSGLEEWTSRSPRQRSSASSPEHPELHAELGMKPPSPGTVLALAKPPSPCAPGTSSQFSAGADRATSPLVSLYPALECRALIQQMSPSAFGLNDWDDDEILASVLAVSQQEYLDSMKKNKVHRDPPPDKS
# Summary of the method: as §1
# OTUB1, sequence (Q96FW1 whole entry): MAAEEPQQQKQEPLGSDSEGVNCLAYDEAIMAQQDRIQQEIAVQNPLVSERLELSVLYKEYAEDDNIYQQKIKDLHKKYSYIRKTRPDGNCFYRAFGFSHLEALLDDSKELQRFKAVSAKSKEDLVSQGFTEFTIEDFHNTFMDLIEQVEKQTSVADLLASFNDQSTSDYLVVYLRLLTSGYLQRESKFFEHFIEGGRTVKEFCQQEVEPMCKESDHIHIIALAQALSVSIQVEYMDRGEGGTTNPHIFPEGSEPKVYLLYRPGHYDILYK
# EIF3F, sequence (O00303 whole entry): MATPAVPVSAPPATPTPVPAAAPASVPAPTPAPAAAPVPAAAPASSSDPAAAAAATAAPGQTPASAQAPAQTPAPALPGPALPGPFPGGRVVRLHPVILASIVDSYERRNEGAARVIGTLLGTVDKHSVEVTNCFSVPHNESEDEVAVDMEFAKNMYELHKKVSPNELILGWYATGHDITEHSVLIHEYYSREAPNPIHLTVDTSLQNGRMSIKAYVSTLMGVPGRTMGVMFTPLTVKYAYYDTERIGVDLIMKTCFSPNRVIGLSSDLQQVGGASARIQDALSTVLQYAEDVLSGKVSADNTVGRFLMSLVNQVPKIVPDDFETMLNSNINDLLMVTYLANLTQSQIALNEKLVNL
# ATXN3, sequence (P54252 whole entry): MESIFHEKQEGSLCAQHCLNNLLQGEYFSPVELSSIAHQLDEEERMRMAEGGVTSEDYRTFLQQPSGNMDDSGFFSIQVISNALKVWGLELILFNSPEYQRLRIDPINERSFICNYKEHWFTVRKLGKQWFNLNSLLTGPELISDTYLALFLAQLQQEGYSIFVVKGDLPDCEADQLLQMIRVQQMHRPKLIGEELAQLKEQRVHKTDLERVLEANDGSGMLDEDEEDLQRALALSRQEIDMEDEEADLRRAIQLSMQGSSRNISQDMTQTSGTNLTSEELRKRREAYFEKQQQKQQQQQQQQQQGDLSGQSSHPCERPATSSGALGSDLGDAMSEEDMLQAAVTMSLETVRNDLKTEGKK
# EIF3H, sequence (O15372 whole entry): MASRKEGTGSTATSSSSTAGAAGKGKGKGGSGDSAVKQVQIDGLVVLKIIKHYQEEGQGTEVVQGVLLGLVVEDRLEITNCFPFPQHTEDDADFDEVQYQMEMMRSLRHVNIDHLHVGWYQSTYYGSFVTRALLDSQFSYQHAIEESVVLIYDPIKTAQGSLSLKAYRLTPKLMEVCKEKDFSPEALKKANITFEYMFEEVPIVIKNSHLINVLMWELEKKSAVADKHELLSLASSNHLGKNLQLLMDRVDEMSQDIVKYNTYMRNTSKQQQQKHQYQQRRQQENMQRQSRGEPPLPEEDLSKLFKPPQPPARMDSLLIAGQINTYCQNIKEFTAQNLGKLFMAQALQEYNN
structure (smiles),measurement,setting,value
Cl.Cn1nc2c(c1CNC(=O)CCl)CCCC2,log2 ratio of Biotin-Ahx-Ub-VS probe labelling,ALG13,-0.455
same,log2 ratio of Biotin-Ahx-Ub-VS probe labelling,ATXN3,-0.903
same,log2 ratio of Biotin-Ahx-Ub-VS probe labelling,BAP1,-2.53 (active)
same,log2 ratio of Biotin-Ahx-Ub-VS probe labelling,EIF3F,-0.323
same,log2 ratio of Biotin-Ahx-Ub-VS probe labelling,EIF3H,-0.0155
same,log2 ratio of Biotin-Ahx-Ub-VS probe labelling,FAM105A,-0.099
same,log2 ratio of Biotin-Ahx-Ub-VS probe labelling,OTUB1,-0.175
same,log2 ratio of Biotin-Ahx-Ub-VS probe labelling,OTUD4,-0.319
same,log2 ratio of Biotin-Ahx-Ub-VS probe labelling,OTUD5,-0.329
